Where a name gives a salt, the structure may show the parent alone.
Columns and labels:
[1] = system: RIVA; experiment: growth inhibition by drug plus 177Lu-lilotomab satetraxetan (1 - RLU/untreated control) (fraction); higher = stronger inhibition; conditions: 177Lu-lilotomab satetraxetan 0.5 ug/ml
In short: (§1)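 RIVA or U-2932 cells were left untreated or pretreated for 18 h with a radiolabelled anti-CD37 antibody conjugate (~600 MBq/mg) at 0.5 µg/ml for RIVA or 1 µg/ml for U-2932. The cells were then washed and seeded at 3,000 cells/well on plates pre-printed with the Selleck Cambridge Cancer Compound library, dosed at 10/100 nM for RIVA and 10/1,000 nM for U-2932. From day 3, RealTime-Glo luminescence was read daily after 1 h at 37°C. Growth inhibition was taken as one minus RLU over the mean of the untreated no-drug wells, of which there were 48 per plate.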

[2] = system: U-2932; experiment: growth inhibition by drug alone (1 - RLU/untreated control) (fraction); higher = stronger inhibition; conditions: 177Lu-lilotomab satetraxetan 0 ug/ml
In short: as §1

[3] = system: RIVA; experiment: as above; conditions: 177Lu-lilotomab satetraxetan 0 ug/ml
In short: as §1

[4] = system: U-2932; experiment: growth inhibition by drug plus 177Lu-lilotomab satetraxetan (1 - RLU/untreated control) (fraction); higher = stronger inhibition; conditions: 177Lu-lilotomab satetraxetan 1 ug/ml
In short: as §1

SMILES | growth inhibition by drug plus 177Lu-lilotomab satetraxetan ([1]; 100 nM, time (day): 5) | growth inhibition by drug plus 177Lu-lilotomab satetraxetan ([1]; 100 nM, time (day): 6) | growth inhibition by drug alone ([2]; 10 nM, time (day): 3) | growth inhibition by drug alone ([2]; 10 nM, time (day): 4) | growth inhibition by drug alone ([2]; 10 nM, time (day): 5) | growth inhibition by drug alone ([2]; 10 nM, time (day): 6) | growth inhibition by drug alone ([2]; 1000 nM, time (day): 3) | growth inhibition by drug alone ([2]; 1000 nM, time (day): 4) | growth inhibition by drug alone ([2]; 1000 nM, time (day): 5) | growth inhibition by drug alone ([2]; 1000 nM, time (day): 6) | growth inhibition by drug alone ([3]; 10 nM, time (day): 3) | growth inhibition by drug alone ([3]; 10 nM, time (day): 4) | growth inhibition by drug alone ([3]; 10 nM, time (day): 5) | growth inhibition by drug alone ([3]; 10 nM, time (day): 6) | growth inhibition by drug alone ([3]; 100 nM, time (day): 3) | growth inhibition by drug alone ([3]; 100 nM, time (day): 4) | growth inhibition by drug alone ([3]; 100 nM, time (day): 5) | growth inhibition by drug alone ([3]; 100 nM, time (day): 6) | growth inhibition by drug plus 177Lu-lilotomab satetraxetan ([4]; 10 nM, time (day): 3) | growth inhibition by drug plus 177Lu-lilotomab satetraxetan ([4]; 10 nM, time (day): 4) | growth inhibition by drug plus 177Lu-lilotomab satetraxetan ([4]; 10 nM, time (day): 5) | growth inhibition by drug plus 177Lu-lilotomab satetraxetan ([4]; 10 nM, time (day): 6) | growth inhibition by drug plus 177Lu-lilotomab satetraxetan ([4]; 1000 nM, time (day): 3) | growth inhibition by drug plus 177Lu-lilotomab satetraxetan ([4]; 1000 nM, time (day): 4) | growth inhibition by drug plus 177Lu-lilotomab satetraxetan ([4]; 1000 nM, time (day): 5) | growth inhibition by drug plus 177Lu-lilotomab satetraxetan ([4]; 1000 nM, time (day): 6) | growth inhibition by drug plus 177Lu-lilotomab satetraxetan ([1]; 10 nM, time (day): 3) | growth inhibition by drug plus 177Lu-lilotomab satetraxetan ([1]; 10 nM, time (day): 4) | growth inhibition by drug plus 177Lu-lilotomab satetraxetan ([1]; 10 nM, time (day): 5) | growth inhibition by drug plus 177Lu-lilotomab satetraxetan ([1]; 10 nM, time (day): 6) | growth inhibition by drug plus 177Lu-lilotomab satetraxetan ([1]; 100 nM, time (day): 3) | growth inhibition by drug plus 177Lu-lilotomab satetraxetan ([1]; 100 nM, time (day): 4)
CC[C@H](CO)Nc1nc(NCc2ccccc2)c2ncn(C(C)C)c2n1 [Roscovitine (Seliciclib, CYC202)] | 0.55 | 0.531 |  |  |  |  |  |  |  |  |  |  |  |  |  |  |  |  |  |  |  |  |  |  |  |  |  |  |  |  |  | 
Nc1nc(OCc2cc(Br)cs2)c2[nH]cnc2n1 [Lomeguatrib] | 0.488 | 0.463 | -0.115 | -0.036 | -0.163 | -0.244 | -0.0214 | -0.011 | -0.105 | -0.195 | -0.0122 | -0.0435 | -0.118 | -0.367 | -0.0285 | -0.0397 | -0.0789 | -0.154 | 0.00798 | 0.0431 | 0.0314 | 0.114 | -0.0706 | 0.00418 | 0.025 | 0.00957 | 0.437 | 0.531 | 0.544 | 0.548 | 0.404 | 0.479
O=C(/C=C/c1cccc(S(=O)(=O)Nc2ccccc2)c1)NO [Belinostat (PXD101)] | 0.938 | 0.945 | 0.222 | 0.196 | 0.137 | 0.152 | 0.961 | 0.964 | 0.974 | 0.979 | 0.107 | 0.129 | 0.11 | 0.00837 | 0.884 | 0.83 | 0.818 | 0.796 | 0.0215 | 0.0654 | 0.0711 | 0.0685 | 0.961 | 0.975 | 0.984 | 0.988 | 0.503 | 0.586 | 0.594 | 0.603 | 0.934 | 0.935
COC(=O)C1=C(C)NC(C)=C(C(=O)OCCCN2CCC(c3ccccc3)(c3ccccc3)CC2)[C@H]1c1cccc([N+](=O)[O-])c1 [S-(+)-Niguldipine hydrochloride] | 0.566 | 0.562 | 0.0443 | 0.0164 | -0.0556 | -0.116 | 0.105 | 0.109 | 0.032 | 0.0169 | 0.00175 | -0.0387 | -0.0555 | -0.128 | -0.336 | -0.283 | -0.288 | -0.329 | -0.0121 | 0.0306 | 0.0867 | 0.111 | 0.113 | 0.151 | 0.317 | 0.268 | 0.569 | 0.592 | 0.608 | 0.623 | 0.527 | 0.552
COc1ccc(/C=C\c2cc(OC)c(OC)c(OC)c2)cc1O [Combretastatin A4] | 0.963 | 0.971 | 0.967 | 0.973 | 0.979 | 0.983 | 0.965 | 0.975 | 0.981 | 0.985 | 0.953 | 0.965 | 0.971 | 0.975 | 0.924 | 0.936 | 0.954 | 0.964 | 0.971 | 0.978 | 0.983 | 0.986 | 0.965 | 0.979 | 0.985 | 0.988 | 0.964 | 0.976 | 0.98 | 0.984 | 0.936 | 0.949
CN1CCN(c2ccc3nc(-c4c(N)c5c(F)cccc5[nH]c4=O)[nH]c3c2)CC1 [Dovitinib (TKI-258)] | 0.413 | 0.411 | 0.12 | 0.0504 | -0.004 | -0.0165 | 0.0669 | -0.0112 | -0.0673 | -0.128 | 0.0921 | 0.0422 | -0.0205 | -0.168 | -0.156 | -0.0867 | -0.188 | -0.316 | 0.0639 | 0.0792 | 0.118 | 0.243 | 0.0496 | 0.031 | 0.0265 | 0.126 | 0.421 | 0.501 | 0.522 | 0.53 | 0.358 | 0.399
CS(=O)(=O)N1CCc2c(-c3cnc(N)nc3)nc(N3CCOCC3)nc21 | 0.439 | 0.428 | 0.149 | 0.108 | -0.0352 | -0.0152 | 0.351 | 0.362 | 0.336 | 0.366 | 0.14 | 0.0286 | -0.0356 | -0.278 | 0.291 | 0.165 | 0.108 | 0.0361 | 0.0821 | 0.0867 | 0.0957 | 0.135 | 0.216 | 0.214 | 0.223 | 0.326 | 0.395 | 0.499 | 0.537 | 0.543 | 0.451 | 0.434
c1ccc2c(CCNc3ccc(Nc4ccncc4)cc3)c[nH]c2c1 | 0.278 | 0.294 | 0.0584 | 0.057 | 0.0439 | -0.174 | 0.0747 | 0.114 | 0.115 | -0.0134 | -0.0529 | -0.0355 | -0.189 | -0.337 | -0.226 | -0.135 | -0.248 | -0.272 | 0.0442 | 0.058 | 0.101 | 0.125 | 0.0679 | 0.191 | 0.21 | 0.292 | 0.249 | 0.475 | 0.497 | 0.5 | 0.12 | 0.259

— the supplement of paper PMC6897291
